Only some compounds are listed: those with a hit (about 4.8% of all), similar ones and a draw of the others.
ssDAF-12 act – S. stercoralis DAF-12 nuclear receptor activators, primary screen, cell-based, luminescence, HEK293, GRIP1 co-expression, lit1-tk-luc; 370,000 compounds, 1% hits; HEK293 ssDAF-12/GRIP1 lit1-tk-luc reporter; % of 3 µM dafachronic acid response; Nuclear hormone receptor DAF-12 (Strongyloides stercoralis); activation, % at 6.8 µM;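 active = activation above the mean over all tested compounds plus 3 SD, cut at about 0.9% in these data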
SMARCA2 activ – SMARCA2 (BRM) function activators, primary screen, cell-based, luminescence, high throughput; activation, % at 9.1 µM; AID 652017, 2013; MG213 cells, MMTV-luciferase reporter, dexamethasone, overnight; 370,000 compounds, 1% hits; in the data active = activation above about 7.8%
hgDAF12 agonist – H. glycines DAF-12 receptor agonists, primary screen, cell-based, luminescence, HEK293, GAL4 fusion, UAS-luciferase; HEK293 GAL4-hgDAF12 UAS-luciferase reporter, agonist luminescence; normalized to butyrate control; activation, % at 6.8 µM; 370,000 compounds, 1.8% hits;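 active = activation above a cutoff set at the mean of all screened compounds plus 3 SD, cut at about 10% in these data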
DAX1 inh-1 – DAX1 (NR0B1) inhibitors on StAR promoter, primary screen, cell-based, luminescence, SF-1 (NR5A1), full-length DAX-1; HEK293T StAR-luciferase reporter, SF-1/DAX-1 repression relief; inhibition, % at 6.8 µM; 370,000 compounds, 1.1% hits; AID 652010, 2013;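 active = inhibition above the mean over all tested compounds plus 3 SD, cut at about 3.6% in these data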;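 also: higher inhibition means more luminescence from relief of DAX-1 repression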
hcDAF12 agonist – H. contortus DAF-12 nuclear receptor activators, primary screen, cell-based, luminescence, HEK293, lit1-tk-luc reporter; AID 652067, 2013; 370,000 compounds, 1.4% hits; HEK293 hcDAF-12 lit1-tk-luc reporter; 0% DMSO, 100% Δ7-dafachronic acid; activation, % at 6.8 µM;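 active = activation above the mean of all tested compounds plus 3 SD, cut at about 5.5% in these data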
DAX1 inh-2 – DAX1 (NR0B1) inhibitors, primary screen, cell-based, HEK293, Gal4-DAX1, luciferase luminescence; inhibition, % at 6.75 µM; Nuclear receptor subfamily 0 group B member 1 (Homo sapiens), P51843; HEK293 Gal4-DAX1 luciferase reporter; 340,000 compounds, 0.99% hits;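 active = inhibition above the mean over all tested compounds plus 3 SD, cut at about 4.2% in these data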;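 also: inhibition shows as a rise in luminescence from relieved DAX1 repression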
Target sequence (P51843 207-470 limits assumed): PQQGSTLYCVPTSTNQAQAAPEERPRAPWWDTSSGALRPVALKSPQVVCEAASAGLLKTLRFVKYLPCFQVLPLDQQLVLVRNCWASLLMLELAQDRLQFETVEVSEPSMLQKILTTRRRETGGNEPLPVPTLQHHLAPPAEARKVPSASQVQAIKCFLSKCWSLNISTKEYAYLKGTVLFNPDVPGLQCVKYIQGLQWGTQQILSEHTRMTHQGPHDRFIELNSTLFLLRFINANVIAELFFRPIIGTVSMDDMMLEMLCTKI
Numbers stand for hits; i = inactive; nt = not tested or not shown.

SMILES	ssDAF-12 act	SMARCA2 activ	hgDAF12 agonist	DAX1 inh-1	hcDAF12 agonist	DAX1 inh-2
CN(CCCOC(=O)CC1C=CCC1)C1CN(Cc2cn(Cc3ccccc3Cl)nn2)S(=O)(=O)C1 (stereo unspecified)	i	i	i	i	i	nt
O=C(O)c1ccc2c(c1)C(=O)N(CCc1c[nH]c3ccccc13)C2=O	i	i	i	i	5.8	i
Cc1ccccc1C(=O)n1ccc2ccc(-c3ccc4ccn(Cc5ccc(C#N)cc5)c4c3)cc21	i	i	i	i	i	nt
Cc1ccc2nc3c(c(N)c2c1)CCN3c1ccccc1	i	i	i	i	i	i
N#Cc1ccc2c(=O)n(-c3ccccc3)sc2c1	i	i	i	i	i	i
O=c1n(Cc2ccccc2Cl)nc2n1-c1ccccc1SC2	i	i	i	i	i	4.9
COc1ccc(CN(C)C(=O)C2CCCN(c3nc4ccccc4o3)C2)cc1 (stereo unspecified)	i	i	i	i	i	nt
Cc1csc2nc(CCNS(=O)(=O)c3cccs3)cn12	i	i	13	i	i	i
COc1ccc(OCc2cc(C(=O)NC(C)c3nc(C)cs3)no2)c(Cl)c1 (stereo unspecified)	i	i	12	i	i	i
COC(=O)[C@H](CC(C)C)N1Cc2nnn(CC3CCCCC3)c2-c2cc(F)ccc2S1(=O)=O	i	i	i	i	i	nt
COc1ccc2c(c1)CCC/C2=N/OC(=O)c1ccccc1OC	i	i	i	i	i	i
COc1ccc(-c2cc(NC=O)c3ncc(-c4cccc(C(C)=O)c4)n3c2)cc1	i	i	i	i	i	nt
NC(=O)c1ccccc1N/C=C/C(=O)c1ccco1	i	i	i	i	i	i
Cc1csc(NC(=O)c2cc(-c3ccco3)nc3ccccc23)n1	8.8	i	i	i	i	i
C[C@H]1COc2cc(Br)ccc2S(=O)(=O)N1Cc1cn(Cc2ccc(C(F)(F)F)cc2)nn1	i	i	i	i	i	nt
CCOC(=O)C1=NOC(C(=O)NCc2ccccc2)(C(=O)c2ccc(OC)cc2)C1 (stereo unspecified)	i	i	i	i	i	nt
O=C(NCc1ccccc1)C(c1ccco1)N1CCN(CCN2CCOCC2)CC1 (stereo unspecified)	i	i	i	i	i	nt
O=C(CSc1nnc(SCc2ccc(Cl)cc2)s1)N/N=C/c1c[nH]c2ccccc12	i	i	i	i	5.6	i
Cc1csc(NC(=O)c2cc(C)oc2C)n1	0.9	i	i	i	i	i
CC1(C)C2CC[C@]3(C)C(CC=C4[C@@H]5C[C@@](C)(CO)[C@@H](O)C[C@]56C[C@@H](OC6=O)[C@]43C)[C@@]2(C)CC[C@@H]1O (stereo partly specified)	i	i	i	i	i	5.5
COC(=O)c1ccc(NC(=O)Nc2ccc(F)cc2F)cc1	i	i	13	i	i	i
COc1ccc(NC(=O)C(c2cc3c(cc2[N+](=O)[O-])OCO3)N(C)Cc2ccccc2)cc1 (stereo unspecified)	i	i	i	i	5.8	i
O=C(CCc1ccccc1)NNC(=O)c1ccccc1Br	i	i	i	i	i	5.0
CCc1ccc(OCC(=O)NC(=S)Nc2cccc(CO)c2)c(Br)c1	i	i	i	i	i	i
COc1cc(NC(=O)c2csc3c2CCCC3)ncn1	i	i	12	i	i	i
SMILES	ssDAF-12 act	SMARCA2 activ	hgDAF12 agonist	DAX1 inh-1	hcDAF12 agonist	DAX1 inh-2
COCCNC(=O)/C(C#N)=C/c1ccc(SC)cc1	i	i	i	i	i	nt
Cc1ccc2c(c1)NC(=O)C(CC(=O)NCCCN1CCCCC1)O2 (stereo unspecified)	i	i	i	i	i	4.5
COc1ccc(CN2C(=O)N(c3ccc(OC)cc3)C(=O)C2CC(=O)Nc2ccccc2)cc1 (stereo unspecified)	i	i	i	i	i	i
CC1CN/C(=C\C(=O)c2ccc(Cl)cc2)C(=O)N1 (stereo unspecified)	i	i	12.2	i	i	i
NNC(=O)c1ccc(CSc2nc3ccccc3s2)cc1	i	i	11	i	6.1	i
COC(=O)[C@]12C[C@H](CC(=O)NCc3cccs3)C(=O)N(CCc3ccc(OC)c(OC)c3)C1=C[C@H](C1CCCC1)O[C@@H]2C	i	i	i	i	i	nt
COc1ccc(C(=O)NCC2CCN(C(=O)C(=O)c3cccs3)CC2)cc1	i	i	i	i	i	nt
CC(C)NC(=O)/C(C#N)=C/c1ccc(N(C)C)o1	i	i	i	i	i	5.0
Cc1ccccc1C(=O)Nc1ccc2c(c1)OCCO2	1.8	i	11.0	i	i	i
O=C(OC12CCCN(C1)/C(=C/c1ccc(Cl)cc1)C2)c1ccco1 (stereo unspecified)	i	i	i	i	i	nt
CCOc1ccc(/C=N/NC(=O)C2CC2)cc1OC	i	i	i	i	i	i
O=C(CCCCCN1C(=O)C2C3C=CC(C3)C2C1=O)Nc1cc(F)cc(F)c1 (stereo unspecified)	i	i	i	i	i	nt
CCCn1c(C)cs/c1=N\C(=S)Nc1ccccc1	i	i	i	i	i	i
CCc1ccc(Oc2cc(C)nc(N)n2)cc1	i	i	11	i	i	i
O=C1C(=O)N(CCN2CCOCC2)C(c2ccccc2)/C1=C(\O)c1ccc2c(c1)OCCO2 (stereo unspecified)	i	i	i	4.0	i	i
Cc1ccc(-n2c(SCC(=O)Nc3cccc4ccccc34)nnc2-c2ccccc2)cc1	i	i	i	i	i	nt
Cc1ccc(F)cc1NC(=O)CCC(=O)c1cccs1	i	i	i	i	i	i
CCCCn1nnnc1SCC(=O)N1CCN(C(=O)c2ccco2)CC1	i	i	i	i	i	i
COC(=O)[C@]12C[C@H](CC(=O)N3CCSCC3)C(=O)N(CCc3ccc(OC)c(OC)c3)C1=C[C@H](C(C)C)O[C@@H]2C1CC1	i	i	i	i	i	nt
CCS(=O)(=O)c1ccc2oc(Nc3ccccc3Cl)nc2c1	i	i	13	i	i	i
Cc1c(C)[n+](=O)c2c(n1[O-])C(Br)CCC2Br (stereo unspecified)	i	i	i	i	i	i
CC(C)C(=O)Nc1nc2cc3c(cc2s1)OCO3	i	i	i	i	i	i
Cc1noc(C)c1COc1ccccc1C(=O)NCCc1ccc(Cl)cc1	i	i	i	i	i	i
O=C(N/N=C/c1ccc(Br)s1)Nc1ccccc1	i	i	11.2	i	i	i
CCOc1ccc(-c2nc(CSc3nnc(N)s3)cs2)cc1	i	i	12.4	i	i	i
COc1cccc(NC(=O)C(=O)NCCC2CCCCN2S(=O)(=O)c2cccs2)c1 (stereo unspecified)	i	i	i	4.1	i	i

Screening data: PubChem, The Scripps Research Institute Molecular Screening Center
